Only some compounds are listed: those with a hit (about 3.7% of all), similar ones and a draw of the others.
Nrf2 block: Nrf2 qHTS screen for inhibitors; A549 ARE-Fluc reporter, luciferase luminescence, 18-24 h; Potency, µM (highest dose often 46 µM), actives largely listed as inhibitors; AID 504444, 2011; 360,000 compounds, 2.1% hits; note: nearly all actives have a fitted effect of over 60% in size
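Two sequential reads on A549 ARE_Fluc cells exposed to compound for 18-24 h: a CellTiter-Fluor fluorescence read for viability, then a luciferase luminescence read for Nrf2/ARE activity.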
Nrf2 activator: qHTS of Nrf2 Activators; 410,000 compounds, 0.31% hits; Potency, µM (titrated, usually from 46.1 µM), most hits filed as activators; AREc32 ARE-luciferase reporter (MCF7-derived line), luminescence, 24 h; note: nearly all actives have a fitted effect of over 65% in size
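Nrf2 activation is followed as ARE-luciferase induction in the AREc32 line after one day of compound treatment; luminescence is read with Steady-Glo.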
ClpP mod: qHTS Assay for Activators of ClpP | Potency, µM (top dose mostly 57.5 µM) | purified B. subtilis ClpP, FRET peptide cleavage, 20 min | ATP-dependent Clp protease proteolytic subunit (Bacillus subtilis (strain 168)), P80244 | 340,000 compounds, 1.9% hits; active = well fitted falling curve with a large enough effect; inconclusive = small, poorly fitted or top-dose-only effect; inactive = no such curve, though single readings can be large or run the other way; note: the source files actives as falling curves though it sought activators and does not explain the sign; nearly all actives have a fitted effect of over 65% in size
Target sequence (P80244 whole entry, looked up): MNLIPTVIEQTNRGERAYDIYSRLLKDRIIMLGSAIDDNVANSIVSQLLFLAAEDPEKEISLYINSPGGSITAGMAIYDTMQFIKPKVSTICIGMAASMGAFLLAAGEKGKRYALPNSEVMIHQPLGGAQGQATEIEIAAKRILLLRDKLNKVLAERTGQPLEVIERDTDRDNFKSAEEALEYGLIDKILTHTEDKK
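Buffer: 100 mM Tris/HCl pH8, 100 mM KCl, 0.05% low protease BSA, 2.5% glycerol, 0.01% Tween-20. ClpP 10 microg/mL final; 20 min RT; delta FRET normalized to ADEP and DMSO controls.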
A549 tox-1: Nrf2 qHTS screen for inhibitors: counterscreen for cytotoxicity; A549 ARE-Fluc cells, CellTiter-Fluor viability, 18-24 h; Potency, µM (series often up to 46 µM), usual class: inhibitors; 390,000 compounds, 0.16% hits; AID 504648, 2011
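Cytotoxicity counterscreen: CellTiter-Fluor fluorescence was measured in A549 ARE_Fluc cells after 18-24 h of compound exposure in a concentration series. The subsequent BugLite luminescent read reports ARE-luciferase activity.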
IL2 activator: qHTS of IL-2 Activators; IL-2 activation reporter assay, cell-based qHTS; stimulated with anti-CD3/CD4/CD28 beads; in transgenic mouse T cells; activation, % (series mostly up to about 46 µM); 360,000 compounds, 0.065% hits; AID 652025, 2013; in the data active = activation above about 50%; inconclusive = mostly about 30% to 49%
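Unstimulated transgenic mouse T cells, 750 per well, received compound and, after 60 minutes, anti-CD3/anti-CD4 bead plus anti-CD28 stimulation. EGFP and DsRed were quantified after 18 hours.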
miR-21 act: qHTS Assay for Modulators of miRNAs and/orActivators of miR-21 | HeLa miR-21 FLuc reporter, luciferase, 48 h | AID 2288, 2010 | Potency, µM (titrated, usually from 38.3 µM), most hits filed as activators | 340,000 tested, under 10 active;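 note: miR-21 action dims this reporter so a rising signal means less miR-21 action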
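Luminescence from a firefly luciferase reporter carrying a miR-21 binding site downstream, stably expressed under a CMV promoter in HeLa cells that make miR-21 endogenously, reports miRNA modulation after 48 h compound exposure up to approximately 40uM final.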
FLuc enzyme inh: Nrf2 qHTS screen for inhibitors: Purified Fluc Biochemical Counterscreen for Hit Validation; 1,400 compounds, 4% hits; shares compounds with Nrf2 block; purified firefly luciferase, luminescence inhibition; Potency, µM (top dose mostly 57.5 µM), most hits filed as inhibitors; note: nearly all actives have a fitted effect of over 65% in size
A549 tox-2: Nrf2 qHTS screen for inhibitors: A549 ARE-Fluc Cytotoxicity Counterscreen for Hit Validation. shares compounds with Nrf2 block. A549 ARE-Fluc cells, cytotoxicity counterscreen. Potency, µM (series often up to 46.1 µM), most hits filed as inhibitors. 1,400 compounds, 2% hits. AID 720523, 2013;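 note: cells exposed to compounds for 18 to 24 hours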
Nrf2 ARE inh: Nrf2 qHTS screen for inhibitors: Nrf2 A549 ARE-Fluc Confirmation Assay for Hit Validation; shares compounds with Nrf2 block; A549 ARE-firefly luciferase reporter, luminescence; Potency, µM (series often up to 46.1 µM), actives largely listed as inhibitors; 1,400 compounds, 74% hits; note: nearly all actives have a fitted effect of over 65% in size
Hits are given with their value; 0 = inactive; ? = inconclusive; - = no result given; [ ] = remark or other dose. Unless noted, calls come from the whole dose curve; as a rule, active = well fitted curve in the direction sought with a large enough effect; inconclusive = small, poorly fitted or top-dose-only effect, or another doubt; inactive = no such curve, though single readings can be large; an effect the other way counts as inactive or inconclusive.

SMILES	Nrf2 block	Nrf2 activator	ClpP mod	A549 tox-1	IL2 activator	miR-21 act	FLuc enzyme inh	A549 tox-2	Nrf2 ARE inh
NC(=S)N/N=C/c1ncc(C(F)(F)F)cc1Cl	4.1µM	0	-	?	0	0	0	?	5.2µM
CNc1snc(C)c1C(=O)OCC(=O)c1ccc(OC)c(F)c1	0	0	0	0	0	-	-	-	-
CCC(=O)NC(c1ccc(OC)c(OC)c1)c1cc(Cl)c2cccnc2c1O (stereo unspecified)	5.8µM	0	0	?	0	?	0	0	6.5µM
Cc1ccc(C(C#N)c2ccc3c(C(F)(F)F)cc(C(F)(F)F)nc3n2)cc1 (stereo unspecified)	?	0	0	?	0	0	-	-	-
CCOc1ccc(S(=O)(=O)Nc2ccc(-c3ccc(OC)nn3)cc2)cc1	-	0	0	0	-	0	-	-	-
Cc1cc(OCc2nc(N)nc(N)c2-c2ccc(Cl)c(Cl)c2)ccc1[N+](=O)[O-]	8.2µM	0	0	0	0	-	0	0	15µM
O=C(Nc1cccc(S(=O)(=O)NC2=NCCC2)c1)c1ccccc1	0	0	0	0	0	-	-	-	-
Cc1ccc(CNC(=O)c2ccc3c(c2)N(Cc2ccccc2F)C(=O)c2ccccc2S3(=O)=O)cc1	0	0	0	0	-	0	-	-	-
Clc1ccc2c(Cl)cc[n+](CCC3CCCCC3)c2c1	-	-	0	-	-	-	-	-	-
COc1cccc(NC(=O)N(Cc2cn(C)c3ccccc23)C2CCCCC2)c1	3.3µM	0	?	?	-	0	0	?	?
CCCC(=O)NC(c1cccs1)c1cc(Cl)c2cccnc2c1O (stereo unspecified)	5.2µM	0	0	0	0	?	0	0	7.3µM
Cc1nc(C)c(C(=O)NNS(=O)(=O)c2ccc3ccccc3c2)s1	9.2µM	0	-	0	0	0	0	0	?
CN(Cc1ccco1)C(=O)c1cccc(S(=O)(=O)N2CCN(Cc3ccccc3)CC2)c1	-	0	0	-	0	-	-	-	-
COc1cccc2c1C(=O)c1c(O)c3c(c(O)c1C2=O)CC(O)(C(=O)CO)CC3OC1CC(N(C)C)C(O)C(C)O1 (stereo unspecified)	0.46µM	0	0	?	0	-	?	?	0.26µM
CC(C)CC(=O)N1CCN(S(=O)(=O)c2ccc(C3CCCCC3)cc2)CC1	8.2µM	0	0	0	0	-	0	0	?
CCCOc1ccc(C2CC(=O)Nc3c2c(=O)n(C)c(=O)n3C)cc1OC (stereo unspecified)	0	0	0	0	-	0	-	-	-
CCCC(=O)NC(c1ccccc1OC)c1ccc2cccnc2c1O (stereo unspecified)	7.3µM	0	-	?	0	?	0	0	9.2µM
O=C(Cn1cc(S(=O)(=O)Cc2cccc(Cl)c2)c2ccccc21)NCCc1ccccc1	0	0	0	0	-	0	-	-	-
Cc1nc(N)nc(N)c1-c1ccc(Cl)c(Cl)c1	?	0	0	0	0	-	0	0	1.2µM
O=C(O)CNc1cccc(-c2nn3c(=O)cc(N4CCNCC4)nc3s2)c1	0	-	-	0	-	-	-	-	-
O=C(CSc1oc(-c2ccco2)nc1S(=O)(=O)c1ccc(Cl)cc1)Nc1ccc(F)cc1	0[9.27 µM]	0	0	0	-	0	-	-	-
O=C(NCc1cccs1)c1ccc2ccccc2n1	?	0	-	0	0	0	-	-	-
O=c1c2ccccc2nc2n1CCN2Cc1ccc(Cl)cc1	5.8µM	0	?	0	0	0	0	0	4.1µM
Cc1cccc(CSc2nc3cccnc3n2Cc2ccc(C(=O)NCc3cccs3)cc2)c1	?	0	0	?	-	0	-	-	-
O=C(Nc1ccc(Cl)cc1)Nc1ccc(N2CCCC2)c(S(=O)(=O)Nc2ccccc2Cl)c1	3.3µM	0	0	?	0	0	0	?	6.5µM
O=c1c2c(nc3c(-c4ccc(Cl)cc4)c[nH]n13)CCCC2	7.9µM	0	14µM	0	0	0	0	0	6.5µM
Cc1cc(NC(=O)CSc2nc3c(sc4ccccc43)c(=O)n2CCCN2CCOCC2)n[nH]1	7.3µM	0	0	?	0	0	0	?	10µM
CC(=O)Nc1ccc(/C=C/c2nc3ccccc3s2)cc1	-	-	0	-	-	-	-	-	-
C[n+]1ccc(/C=C/c2c[nH]c3ccc(F)cc23)cc1	1.2µM	0	0	?	95	0	0	?	1.8µM
C=C(c1ccc2ccccc2n1)c1cccs1	-	-	0	-	-	-	0	0	?

Screening results: PubChem, National Center for Advancing Translational Sciences (NCATS)
